DAX1 inh-1 = DAX1 (NR0B1) inhibitors, primary screen, cell-based, HEK293, Gal4-DAX1, luciferase luminescence; 0.99% of 340,000 active; AID 504766, 2011; HEK293 Gal4-DAX1 luciferase reporter; inhibition, % at 6.75 µM;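 active = inhibition above the mean over all tested compounds plus 3 SD, cut at about 4.2% in these data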;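 also: 0% = DAX1-transfected cells with DMSO and 100% = empty-vector control cells with DMSO; inhibition shows as a rise in luminescence from relieved DAX1 repression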
Target sequence (P51843 207-470 limits assumed): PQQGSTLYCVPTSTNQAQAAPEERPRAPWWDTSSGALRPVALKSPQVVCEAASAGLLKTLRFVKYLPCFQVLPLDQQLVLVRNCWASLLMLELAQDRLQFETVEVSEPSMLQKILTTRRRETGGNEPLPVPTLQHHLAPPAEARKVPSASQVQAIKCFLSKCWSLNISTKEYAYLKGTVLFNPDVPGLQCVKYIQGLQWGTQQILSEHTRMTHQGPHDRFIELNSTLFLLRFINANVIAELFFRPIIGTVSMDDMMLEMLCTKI
hgDAF-12 ag = H. glycines DAF-12 receptor agonists, primary screen, cell-based, luminescence, HEK293, GAL4 fusion, UAS-luciferase; AID 687014, 2013; activation, % at 6.8 µM; Nuclear hormone receptor DAF-12 (Heterodera glycines), GAL4 fusion; HEK293 GAL4-hgDAF12 UAS-luciferase reporter, agonist luminescence; normalized to butyrate control; 1.8% of 370,000 active;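 active = activation above a cutoff set at the mean of all screened compounds plus 3 SD, cut at about 10% in these data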;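 also: 0% = DMSO wells and 100% = sodium butyrate wells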
ssDAF-12 act = S. stercoralis DAF-12 nuclear receptor activators, primary screen, cell-based, luminescence, HEK293, GRIP1 co-expression, lit1-tk-luc; Nuclear hormone receptor DAF-12 (Strongyloides stercoralis); HEK293 ssDAF-12/GRIP1 lit1-tk-luc reporter; % of 3 µM dafachronic acid response; activation, % at 6.8 µM; 1% of 370,000 active; AID 652126, 2013;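 active = activation above the mean over all tested compounds plus 3 SD, cut at about 0.9% in these data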;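 also: 0% = DMSO-only wells and 100% = 3 µM delta7-dafachronic acid wells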
DAX1 inh-2 = DAX1 (NR0B1) inhibitors on StAR promoter, primary screen, cell-based, luminescence, SF-1 (NR5A1), full-length DAX-1; inhibition, % at 6.8 µM; HEK293T StAR-luciferase reporter, SF-1/DAX-1 repression relief; 1.1% of 370,000 active;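 active = inhibition above the mean over all tested compounds plus 3 SD, cut at about 3.6% in these data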;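 also: 0% = DAX-1 cells with DMSO and 100% = cells lacking DAX-1 with DMSO; higher inhibition means more luminescence from relief of DAX-1 repression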
hcDAF12 agonist = H. contortus DAF-12 nuclear receptor activators, primary screen, cell-based, luminescence, HEK293, lit1-tk-luc reporter; 1.4% of 370,000 active; HEK293 hcDAF-12 lit1-tk-luc reporter; 0% DMSO, 100% Δ7-dafachronic acid; activation, % at 6.8 µM; AID 652067, 2013;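 active = activation above the mean of all tested compounds plus 3 SD, cut at about 5.5% in these data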;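 also: 100% = response to 3 µM Δ7-dafachronic acid high control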
Starred values were filed as active, the others as inactive; . = no result shown. Hits are enriched below; roughly 4.1% of the tested compounds scored in any of these assays.

SMILES	DAX1 inh-1	hgDAF-12 ag	ssDAF-12 act	DAX1 inh-2	hcDAF12 agonist
Clc1cccc(CNc2ccn3nc(-c4ccccc4)cc3n2)c1	.	7.7	-1.1	1.6	3.0
O=c1[nH]c(-c2ccc(O)cc2)nc2scc(-c3cccs3)c12	1.4	12.6*	-1.2	2.1	2.1
O=[N+]([O-])c1cccnc1Nc1ccc(Cl)cc1	-0.3	4.0	-0.5	-0.2	2.0
CN(C)c1ccc(-c2ccccc2)nn1	1.3	8.2	0.4	3.8*	2.8
O=C(NC1CCCC1)C1C(c2ccc(C(F)(F)F)cc2)=Nc2ccccc2N1C(=O)c1ccccc1 (centres undefined)	.	5.2	0.8	3.6*	5.7*
CCCCc1nc2cc(C(=O)NCc3cc(C)n(C)n3)ccc2o1	0.8	4.1	-1.1	0.3	6.2*
O=c1c2c(nc3n1CCCCC3)sc1c(O)c(Br)ccc12	1.8	5.9	-0.1	4.4*	4.0
COc1ccc(NC(=O)C(c2cc3ccccc3o2)n2c(=O)c(-c3cc4ccccc4[nH]3)nc3ccccc32)cc1 (centres undefined)	.	3.2	1.3*	0.4	5.8*
O=C(Nc1ccc(Br)cn1)c1cccc(C(=O)Nc2ccc(Br)cn2)c1	-0.5	6.0	-0.3	0.6	-0.1
Cc1nn(CCC(=O)NNC(=O)Nc2ccc(Cl)cc2)c(C)c1[N+](=O)[O-]	.	-0.5	-1.4	0.5	-1.6
O=C(/C=C/c1ccc(Br)cc1)N1CCN(c2cccc(C(F)(F)F)c2)CC1	-1.0	-2.3	-1.0	1.7	6.4*
NC(=N\N=Cc1ccco1)/C(N)=N/N=Cc1ccco1	3.8	1.3	-0.6	0.8	1.7
COc1ccc2c(c1)CNC2CS(=O)(=O)NCC(C)C (centres undefined)	.	-0.7	-0.7	-0.4	-1.6
O=[N+]([O-])c1ccccc1Oc1ccccc1Cl	0.8	1.6	-0.9	-0.2	0.9
CC1=C(C)NC(=S)SC1	1.4	-0.7	-0.7	0.1	5.6*
CC(=O)Nc1ccc2c(c1Br)Cc1ccccc1-2	1.2	12.8*	-0.5	0.1	0.4
COC(=O)c1ccc(N/C=C\C(=O)c2ccc3c(c2)OCO3)cc1	1.0	-1.6	-1.0	1.3	-0.1
CCC(C)N(C(=O)CSc1nnc(-c2ccco2)n1C)C1CCS(=O)(=O)C1 (centres undefined)	4.6*	1.9	-0.8	-1.1	-1.2
Cc1nc(-c2ccc(C(=O)N3CCCC3)cc2)cs1	-0.8	10.6*	-0.5	3.6	3.2
Cc1ccc(-c2nnc(SCC(=O)Nc3ccc(OCc4ccccc4)cc3)n2-c2ccc(Cl)cc2)cc1	.	0.1	-1.2	-0.6	0.8
O=C(COC(=O)c1c(F)cccc1Cl)NC1CCCCC1	0.6	6.0	1.0*	2.5	2.4
COCCCNC(=O)c1ccc(CN2CCc3ccccc3C2)cc1	20.8*	1.3	-1.2	0.2	-1.7
CC(=O)NC(CC(=O)OCC(=O)c1c(N)n(CC(C)C)c(=O)n(C)c1=O)c1ccccc1 (centres undefined)	-1.6	-0.6	-1.2	-2.6	-0.4
CCCCN1C(=O)C(=O)N(CC(=O)N2CCN(c3ccccc3)CC2)C1=O	-0.2	4.3	-0.1	2.4	-0.6
CCOC(=O)c1[nH]c2ccccc2c1NC(=S)Nc1cc(C)ccc1C	2.0	5.5	0.2	-0.5	6.1*
SMILES	DAX1 inh-1	hgDAF-12 ag	ssDAF-12 act	DAX1 inh-2	hcDAF12 agonist
COCCn1c(SCC(=O)N2CC(C)OC(C)C2)nc2c([nH]c3ccccc32)c1=O (centres undefined)	0.1	3.7	0.3	1.2	5.9*
OCCC1CN(CC#Cc2ccccc2)CCN1Cc1ccccc1F (centres undefined)	-0.2	0.2	1.6*	0.3	2.7
CC1=C2NC(N)=[N+](Cc3ccccc3)CC2n2c(=O)n(-c3ccccc3)c(=O)n2C1 (centres undefined)	.	-3.0	-2.0	-1.0	-1.3
CC1=CC2(C(Cc3ccccc3)N(CC3CC3)C(=NC(=O)c3ccccc3)N2C(=O)OCc2ccccc2)n2c(=O)n(-c3ccccc3)c(=O)n2C1 (centres undefined)	.	1.4	-1.5	-0.9	0.9
O=S1(=O)c2ccc(N3CCSCC3)cc2Oc2ccccc2CN1Cc1cn(Cc2ccc(F)cc2)nn1	.	-3.2	-0.9	-1.1	-1.2
CCCCNC(=O)C[C@H]1C(=O)N(CCCOC)C2=CCCCC[C@]21C(=O)OC	.	-4.8	-0.9	0.9	-0.4
CCC(=O)Nc1ccc(NC(=O)c2ccccn2)cn1	-0.7	12.0*	-0.3	2.0	3.9
COc1ccc(CC(=O)Nc2sc3c(c2C(N)=O)CCCC3)cc1	0.1	-0.8	-1.7	-0.3	-2.0
O=C1CN(c2ccc(F)cc2)C(=S)N1c1ccccc1	-1.1	5.2	-0.2	-0.2	2.2
CN(C)/N=C/c1ccc(OS(=O)(=O)c2ccccc2)cc1	2.5	11.0*	-1.1	1.9	1.6
Cc1cnc2c(c1)C(=O)c1ccccc1-2	1.0	0.5	-1.2	0.4	1.5
Cc1ccccc1N=C1Nc2ccccc2CS1	0.8	11.0*	0.3	0.5	2.5
O=c1cc(CN(Cc2ccccc2)Cc2ccccc2)c2c(ccc3ccccc32)o1	.	1.1	1.8*	1.0	2.8
O=C(NCc1ccccc1)[C@H]1CCCN1C(=O)[C@H]1CCCN1C(=O)c1ccc(OC(F)(F)F)cc1	.	-1.2	-1.5	-0.2	-0.8
O=C(NCc1ccccc1)C(c1ccncc1)n1c(=O)c(-c2ccccc2)nc2ccccc21 (centres undefined)	.	4.0	-0.7	0.0	-0.1
Cc1c(NC(=O)COC(=O)Cc2ccc(F)cc2)c(=O)n(-c2ccccc2)n1C	1.6	0.2	-0.5	0.6	0.1
COc1ccc(-c2ccc(C(=O)Nc3cccc(C(C)=O)c3)c3occc23)c(C)c1	.	-0.5	-1.8	-3.9	-4.6
C=CCN1C=C2C(=O)C(C)(OC(=O)C3CCCC3)C(=O)C=C2C=C1c1ccsc1 (centres undefined)	1.0	6.0	1.4*	0.6	4.3
CN(C)c1nc(Cl)nc(NCCOc2ccccc2)n1	4.3*	-1.8	-1.1	-0.4	-0.4
CNc1nc(-c2ccc3c(c2)CCN3C(=O)c2ccccc2F)c(C)s1	-2.0	1.1	-0.9	-0.6	-0.9
C/C(C=NNC(=O)CSc1nnc(-c2ccc(Cl)cc2)n1-c1ccccc1)=C\c1ccccc1	.	0.5	-1.3	-0.1	-1.3
C/C=C/C(=O)N1CCC(C(=O)NCC2COc3ccccc3O2)CC1 (centres undefined)	.	0.5	-1.2	0.1	-1.2
CCSc1nnc(NC(=O)C2CC2c2ccccc2)s1 (centres undefined)	11.7*	-3.1	-1.5	0.0	-2.5
c1ccc(-c2nc(NCc3cccnc3)c3oc4ccccc4c3n2)cc1	-2.0	8.2	0.4	-1.5	6.3*
CCN(CC)C(=O)CC[C@@H]1CC[C@]2(CCCN(Cc3nccs3)C2)O1	.	5.5	-1.2	1.0	0.5

Screening data: PubChem BioAssay, The Scripps Research Institute Molecular Screening Center
